Assay results from PubChem BioAssay (NCATS).
Records with an inconclusive call do not appear. Where a call stands in place of a potency, no number is given. Calls of active or inactive are those of the source. The call rests on the fitted dose curve; in most records, active means well fitted inhibition curve with a large enough effect; inconclusive means small, poorly fitted or top-dose-only effect; inactive means flat fitted curve, though single readings scatter.

Target: Ubiquitin carboxyl-terminal hydrolase 1 (Homo sapiens) (UniProt O94782)
Sequence (O94782 whole entry, looked up): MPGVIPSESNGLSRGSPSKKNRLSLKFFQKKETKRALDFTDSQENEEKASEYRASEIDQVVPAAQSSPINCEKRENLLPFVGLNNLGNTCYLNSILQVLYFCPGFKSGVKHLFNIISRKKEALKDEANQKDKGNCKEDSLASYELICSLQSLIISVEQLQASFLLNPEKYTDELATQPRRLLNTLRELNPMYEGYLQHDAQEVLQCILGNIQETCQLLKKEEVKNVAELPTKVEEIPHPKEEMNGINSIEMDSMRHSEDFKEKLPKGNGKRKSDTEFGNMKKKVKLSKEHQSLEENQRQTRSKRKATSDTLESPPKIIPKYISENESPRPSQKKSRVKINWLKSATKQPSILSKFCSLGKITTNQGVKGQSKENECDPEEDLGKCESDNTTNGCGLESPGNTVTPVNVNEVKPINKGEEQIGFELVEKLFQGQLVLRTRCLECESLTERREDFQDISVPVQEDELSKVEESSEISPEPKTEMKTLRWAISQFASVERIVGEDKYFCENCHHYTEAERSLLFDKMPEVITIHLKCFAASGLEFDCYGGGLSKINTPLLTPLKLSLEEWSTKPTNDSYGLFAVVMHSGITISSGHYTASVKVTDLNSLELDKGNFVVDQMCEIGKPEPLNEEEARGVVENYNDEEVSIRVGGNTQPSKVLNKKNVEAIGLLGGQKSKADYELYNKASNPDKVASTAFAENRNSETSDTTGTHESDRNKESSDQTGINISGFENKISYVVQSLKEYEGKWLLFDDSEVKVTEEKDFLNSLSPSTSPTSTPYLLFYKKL
Test: Inhibitors of USP1/UAF1: Pilot qHTS (AID 504865); further: nearly all actives have a fitted effect of over 35% in size
Conditions: purified USP1/UAF1, Ub-rhodamine cleavage fluorescence; series mostly up to 114 µM
Outline: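 USP1/UAF1 complex (1nM) preincubated with compound 15 min at room temperature, then Ub-Rho substrate (150nM final) added. Fluorescence read kinetically at 480/540 nm, 6 reads every 60 seconds. Buffer: 50mM HEPES pH 7.8, 0.5mM EDTA, 0.1 mg/ml BSA, 1mM TCEP, 0.01% Tween-20.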
Potency means the concentration at half of the fitted maximal effect.

Compound | Potency
CC(=O)OCC[N+](C)(C)C | inactive
CN1CCCN(C(c2ccccc2)c2ccc(Cl)cc2)CC1 (configuration not stated) | inactive
CCOC(=O)NNc1nncc2ccccc12 | inactive
CN1CCC(Nc2ncc3ncnc(Nc4ccc(F)c(Cl)c4)c3n2)CC1 | inactive
O=C(CCCCC(=O)Nc1c(I)cc(I)c(C(=O)O)c1I)Nc1c(I)cc(I)c(C(=O)O)c1I | inactive
Nc1ncnc2nc[nH]c12 | inactive
OCc1c[nH]c2ccccc12 | inactive
O=S(=O)(O)c1ccc2nc(-c3ccccc3)[nH]c2c1 | inactive
CCCCCCCCCCCCCC[N+](C)(C)C | 50.1 µM (active)
OC(CCCN1CCCCC1)(c1ccccc1)c1ccccc1 | inactive
Nc1c2ccccc2nc2ccccc12 | inactive
CCCCCCCCCCCCCCCC[N+](C)(C)Cc1ccccc1 | 50.1 µM (active)
Cc1cc(C(C)(C)C)c(O)c(C(C)(C)C)c1 | inactive
CN(C(=O)C(Cl)Cl)c1ccc(OC(=O)c2ccco2)cc1 | inactive
Nc1c[n+](N2CCOCC2)no1 | inactive
COC(=O)c1c(Cl)c(Cl)c(C(=O)OC)c(Cl)c1Cl | inactive
COc1cc(C=O)ccc1O | inactive
NCC(=O)O | inactive
Nc1ccc2cc3ccc(N)cc3nc2c1 | inactive
O=C(Nc1ccc(Cl)cc1)Nc1ccc(Cl)c(Cl)c1 | inactive
C[C@@H](C1=C(CCN(C)C)Cc2ccccc21)c1ccccn1 | inactive
Cc1ccc2c(Cl)cc(Cl)c(O)c2n1 | inactive
